The results in this text go back to publication PMC5700166.

This experiment concerns the target T1, GST-Nv-NF-kB (Cys allele) (Nematostella vectensis, UniProt E5G601 2-411).
T1 sequence: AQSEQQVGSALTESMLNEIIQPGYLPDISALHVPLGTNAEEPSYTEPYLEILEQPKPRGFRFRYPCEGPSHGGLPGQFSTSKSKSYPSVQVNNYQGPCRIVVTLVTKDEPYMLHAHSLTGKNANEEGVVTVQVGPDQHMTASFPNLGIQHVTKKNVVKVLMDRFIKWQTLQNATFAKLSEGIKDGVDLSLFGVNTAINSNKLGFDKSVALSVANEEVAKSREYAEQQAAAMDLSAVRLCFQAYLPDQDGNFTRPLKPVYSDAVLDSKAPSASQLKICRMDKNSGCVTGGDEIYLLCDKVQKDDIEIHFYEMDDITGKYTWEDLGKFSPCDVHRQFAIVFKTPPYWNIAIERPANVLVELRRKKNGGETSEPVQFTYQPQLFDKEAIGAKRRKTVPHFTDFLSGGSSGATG
Nature of the experiment: protein-binding microarray (PBM); PBM: ~300 nM protein, 6 mM HEPES pH 7.8, 80 mM KCl, 0.5 mM EDTA, 0.5 mM EGTA, 6% glycerol, 35 ng/ul poly-dIdC, 1% milk, 1 h, room temperature; Ap Aiptasia and Nv Nematostella (sea anemones) / Co Capsaspora / Aq Amphimedon (sponge) / Dm Drosophila / Hu human; RHD is the Rel homology domain; high values mean tight binding. To be noted: dsDNA, one strand shown.
For “CCGATTAACATCAGAAATACCCCTGATGTTAATCGGGTCTTGATTCGCTTGACGCTGCTG”, the binding signal was 6.99 z-score. As for “CCGATTAACATCAAATCATTCCCTGATGTTAATCGGGTCTTGATTCGCTTGACGCTGCTG”, the binding signal was 3.39 z-score. As for “CCGATTAACATCAGAATTACCCCTGATGTTAATCGGGTCTTGATTCGCTTGACGCTGCTG”, the figure is 5.36 z-score. As for “CCGATTAACATCAGGGGGGTTAATGATGTTAATCGGGTCTTGATTCGCTTGACGCTGCTG”, the figure is 4.44 z-score; as for “CCGATTAACATCAAAATTCCCCCTGATGTTAATCGGGTCTTGATTCGCTTGACGCTGCTG”, 11.6 z-score; as for “CCGATTAACATCAATTCCCCTGATGATGTTAATCGGGTCTTGATTCGCTTGACGCTGCTG”, 7.45 z-score. The value for “CCGATTAACATCAGGGGAATACCTGATGTTAATCGGGTCTTGATTCGCTTGACGCTGCTG” was 11.8 z-score. As to “CCGATTAACATCATTCCCGGGAATGATGTTAATCGGGTCTTGATTCGCTTGACGCTGCTG”, the binding signal came to 4.09 z-score. The value for “CCGATTAACATCACGAAATCCCCTGATGTTAATCGGGTCTTGATTCGCTTGACGCTGCTG” was 9.59 z-score; that for “CCGATTAACATCAATCTTCCCCCTGATGTTAATCGGGTCTTGATTCGCTTGACGCTGCTG” was 6.99 z-score; that for “CCGATTAACATCAGAGTTCCCCCTGATGTTAATCGGGTCTTGATTCGCTTGACGCTGCTG” was 7.87 z-score. The value for “CCGATTAACATCAGGGGATAACCTGATGTTAATCGGGTCTTGATTCGCTTGACGCTGCTG” was 6.28 z-score; that for “CCGATTAACATCAGGGGATTCCATGATGTTAATCGGGTCTTGATTCGCTTGACGCTGCTG” was 9.04 z-score; that for “CCGATTAACATCAAGGGGGATATTGATGTTAATCGGGTCTTGATTCGCTTGACGCTGCTG” was 6.77 z-score. The value for “CCGATTAACATCAGGGGGGAAAATGATGTTAATCGGGTCTTGATTCGCTTGACGCTGCTG” was 6.13 z-score; that for “CCGATTAACATCAAAATCCCCCTTGATGTTAATCGGGTCTTGATTCGCTTGACGCTGCTG” was 10.7 z-score. In turn, “CCGATTAACATCAGGGGTATTTATGATGTTAATCGGGTCTTGATTCGCTTGACGCTGCTG” came in with a binding signal of 5.26 z-score. As for “CCGATTAACATCAGGGAGTTTTATGATGTTAATCGGGTCTTGATTCGCTTGACGCTGCTG”, the figure is 7.35 z-score. Consider “CCGATTAACATCAAGGGGGTTTCTGATGTTAATCGGGTCTTGATTCGCTTGACGCTGCTG”, for which the binding signal was 8.37 z-score. As for “CCGATTAACATCAAAACTCCCCGTGATGTTAATCGGGTCTTGATTCGCTTGACGCTGCTG”, the figure is 6.47 z-score; as for “CCGATTAACATCAATTTTCCCCATGATGTTAATCGGGTCTTGATTCGCTTGACGCTGCTG”, 7.68 z-score; as for “CCGATTAACATCAAAAAATCCCATGATGTTAATCGGGTCTTGATTCGCTTGACGCTGCTG”, 5.22 z-score.

“CCGATTAACATCAGGGGAAAGAATGATGTTAATCGGGTCTTGATTCGCTTGACGCTGCTG”: the binding signal is 6.07 z-score. As for “CCGATTAACATCAATTTTCCCACTGATGTTAATCGGGTCTTGATTCGCTTGACGCTGCTG”, the figure is 3.99 z-score. As for “CCGATTAACATCAAATTTCCCATTGATGTTAATCGGGTCTTGATTCGCTTGACGCTGCTG”, the figure is 4.83 z-score; as for “CCGATTAACATCAACAAAATCCCTGATGTTAATCGGGTCTTGATTCGCTTGACGCTGCTG”, 3.64 z-score. For “CCGATTAACATCAGGGGAAAACATGATGTTAATCGGGTCTTGATTCGCTTGACGCTGCTG”, the binding signal was 7.81 z-score. On to “CCGATTAACATCAGGCCTTTCCCTGATGTTAATCGGGTCTTGATTCGCTTGACGCTGCTG”, for which the binding signal was found to be 4.72 z-score.

As for “CCGATTAACATCAGGGAGTACCCTGATGTTAATCGGGTCTTGATTCGCTTGACGCTGCTG”, the binding signal turned out to be 4.14 z-score. With “CCGATTAACATCAGGACGTCCCCTGATGTTAATCGGGTCTTGATTCGCTTGACGCTGCTG”, the binding signal was 6.03 z-score. The sequence “CCGATTAACATCACAAAAAACCCTGATGTTAATCGGGTCTTGATTCGCTTGACGCTGCTG” returned a binding signal of 4.37 z-score. As for “CCGATTAACATCAGATAATCCCCTGATGTTAATCGGGTCTTGATTCGCTTGACGCTGCTG”, the figure is 8.93 z-score. In turn, “CCGATTAACATCAGGGAAAGACCTGATGTTAATCGGGTCTTGATTCGCTTGACGCTGCTG” registered a binding signal of 5.27 z-score.

As to “CCGATTAACATCAGGGGAAAAGATGATGTTAATCGGGTCTTGATTCGCTTGACGCTGCTG”, the binding signal was 6.76 z-score. “CCGATTAACATCAGCAATCCCCCTGATGTTAATCGGGTCTTGATTCGCTTGACGCTGCTG” gave a binding signal of 6.26 z-score. For the sequence “CCGATTAACATCAAGGGGGAATCTGATGTTAATCGGGTCTTGATTCGCTTGACGCTGCTG”, the binding signal was determined as 8.91 z-score.

In turn, “CCGATTAACATCAATAAAACCCCTGATGTTAATCGGGTCTTGATTCGCTTGACGCTGCTG” gave a binding signal of 5.27 z-score.
